For ten compounds, Potency, outcome and activity change, positive = activation results are on record in PubChem BioAssay (Tox21).

Unmarked numbers belong to inactive results. Inconclusive results are not listed. Activity calls are given as the source filed them. Unless noted, calls come from the whole dose curve; as a rule, active = well fitted curve in the direction sought with a large enough effect in the repeat runs; inconclusive = weak or mixed curves; inactive = no such curve, though single readings can be large; an effect the other way counts as inactive or inconclusive.

Assay [1] is described as follows: qHTS assay to identify small molecule antagonists of the estrogen related receptor (ERR) signaling pathway from Tox21 library - cell viability counter screen (AID 1224834). Note: nearly all actives have a fitted effect of over 30% in size. Note: potency is the fitted concentration of half-maximal effect. Summed up: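 ERR reporter cells, 2,000 per well, rested 6 h, then exposed to compound in DMSO for 17.5 hours at 37 C. Viability read as fluorescence after 30 min with CellTiter-Fluor.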
Assay [2] is described as follows: qHTS assay to identify small molecule agonists of the constitutive androstane receptor (CAR) signaling pathway - cell viability counter screen (AID 1224836). Note: nearly all actives have a fitted effect of over 45% in size. Summed up:
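Counter screen multiplexed with the CAR reporter readout: HepG2 cells co-transfected with hCAR and the CYP2B6-2.2kb construct receive a 15-concentration compound series and 0.75 uM PK11195 (final), then CellTiter-Fluor fluorescence is read after 23 h.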

Assay [3] is described as follows: qHTS assay to identify small molecule antagonists of the constitutive androstane receptor (CAR) signaling pathway - cell viability counter screen (AID 1224837). Note: nearly all actives have a fitted effect of over 45% in size. The procedure, abridged: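 HepG2 cells stably carrying hCAR and CYP2B6-2.2kb reporter, stimulated with 50 nM CITCO and compounds at 15 concentrations for 23 h at 37 C. Viability measured by CellTiter-Fluor fluorescence.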

Assay [4] concerns the target Nuclear receptor subfamily 1 group I member 3 (Homo sapiens) (UniProt Q14994). Nature of the assay: qHTS assay to identify small molecule antagonists of the constitutive androstane receptor (CAR) signaling pathway (AID 1224838). Note: nearly all actives have a fitted effect of over 40% in size. Summed up:
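HepG2 cells stably carrying hCAR and a CYP2B6-2.2kb luciferase reporter, seeded 4 hrs before compound (15 concentrations). Stimulated with 50 nM CITCO for 24 hr at 37 C. ONE-Glo luminescence read after 30 min at room temperature.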

Assay [5] has the same target. Nature of the assay: qHTS assay to identify small molecule agonists of the constitutive androstane receptor (CAR) signaling pathway (AID 1224839). Note: nearly all actives have a fitted effect of over 15% in size. Note: potency is the fitted concentration of half-maximal effect. Summed up: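 A 15-concentration quantitative screen uses HepG2 cells co-transfected stably with human CAR and CYP2B6-2.2kb reporter. Treatment lasts 24 h with 0.75 uM PK11195 final present; ONE-Glo luminescence is the signal.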

Assay [6] can be described thus: qHTS assay to identify small molecule antagonists of the estrogen related receptor signaling pathway with the pleiotropic PPARgamma coactivator (PGC) from Tox21 10K library - cell viability counter screen (AID 1224840; active = well fitted cell-killing curve with a large enough effect in the repeat runs, not every such curve was filed as active; note: nearly all actives have a fitted effect of over 40% in size). The procedure, abridged:
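PGC/ERR cells (2,000/well) plated 6 h, then compound-treated for 17.5 h at 37 C. Viability measured by CellTiter-Fluor fluorescence after 30 min at 37 C, multiplexed with the pathway assay.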

The nature of assay [7]: qHTS assay to identify small molecule agonists of the estrogen related receptor signaling pathway with the pleiotropic PPARgamma coactivator (PGC) from Tox21 10K library (AID 1224842). Note: nearly all actives have a fitted effect of over 15% in size. Summed up: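 Luminescence from One-Glo (30 min, room temperature) measured after PGC/ERR cells had 18 h at 37 C with pinned compound (23 nL in DMSO). Cells had been seeded at 2,000 per well and pre-incubated 6 h.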

The nature of assay [8]: qHTS assay to identify small molecule agonists of the hypoxia (HIF-1) signaling pathway - cell viability counter screen (AID 1224844; calls by dose curve; note: nearly all actives have a fitted effect of over 50% in size). Summed up: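 HRE-bla ME-180 cells, 2,000/well in 0.5% dialyzed FBS medium, treated 17 h at 37C with compounds. Viability read in the same wells as the bla reporter, by CellTiter-Glo luminescence after 30 min at room temperature.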
A short description of assay [9]: qHTS assay to identify small molecule agonists of H2AX (AID 1224845; active = well fitted activation curve with a large enough effect in the signal ratio in the repeat runs, not every such curve was filed as active; the % refers to the signal ratio). Summed up:
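Phospho-H2AX Ser139 measured by HTRF (ex 320 nm; em 665 and 620 nm) after 24 hr antibody incubation. Compounds, 15 concentrations, 0.76% DMSO, were applied to CHO-K1 cells for 3hr at 37C before lysis.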

Assay [10] is described as follows: qHTS assay to identify small molecule agonists of the hypoxia (HIF-1) signaling pathway (AID 1224846; active = well fitted activation curve with a large enough effect in the signal ratio in the repeat runs, not every such curve was filed as active; the % refers to the signal ratio). The procedure, abridged:
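HRE-bla ME-180 beta-lactamase reporter cells in medium with 0.5% dialyzed FBS, pre-incubated 5 h then exposed to compounds 17 h at 37C, 5% CO2; reporter induction read with CCF4-AM FRET substrate.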

A short description of assay [11]: qHTS assay to identify small molecule agonists of H2AX - cell viability counter screen (AID 1224847; calls by dose curve; note: nearly all actives have a fitted effect of over 30% in size; note: potency is the fitted concentration of half-maximal effect). The procedure, abridged:
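We seed wild-type CHO-K1 cells overnight, treat them for 3 hr at 37C with compounds in 15-concentration series, and quantify remaining viability by CellTiter-Glo luminescence.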

Assay [12] is described as follows: qHTS assay to identify small molecule antagonists of the estrogen related receptor (ERR) signaling pathway from Tox21 library (AID 1224848). Note: nearly all actives have a fitted effect of over 50% in size. The procedure, abridged: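 Reading was by luminescence 30 min after ONE-Glo addition. Before that, ERR cells at 2,000 per well had rested 6 h at 37 C/5% CO2 and then received pin-tooled compounds in DMSO for 18 h at 37 C.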

Assay [13] is described as follows: qHTS assay to identify small molecule agonists of the estrogen related receptor (ERR) signaling pathway from Tox21 library (AID 1224849; calls by dose curve; note: nearly all actives have a fitted effect of over 15% in size). The following applies: ERR reporter cell line, ONE-Glo luciferase, 18 h; at 92.4 µM (top of the series) unless noted. The procedure, abridged:
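ERR reporter cells (NTP line) pre-incubated 6 hours at 37 C, then exposed to compounds for 18 hours at 37 C. ONE-Glo luciferase luminescence was read after 30 minutes at room temperature.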

Assay [14] in a line: qHTS RealTime-Glo MT Cell Viability Assay in HepG2 cells - 24 hour (AID 1224867). Note: nearly all actives have a fitted effect of over 50% in size. Summed up: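 Real-time, nonlytic viability: 600 HepG2 cells/well mixed with NanoLuc enzyme plus prosubstrate; 5 h settle, compound (DMSO) added by pintool; luminescence monitored over 40 h at 37 C.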
Assay [15] in a line: A CellTox Green Cytotoxicity Assay to monitor cytotoxicity in HEK293 cells - 0 hour (AID 1224869). Note: nearly all actives have a fitted effect of over 50% in size. Summed up:
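HEK293 cells, 600/well, were preincubated 5 hours and then exposed to compounds at 37 C for up to 40 hours. A cell-impermeant cyanine dye staining dead-cell DNA was read by fluorescence at 0, 8, 16, 24, 32 and 40 h time points.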

A short description of assay [16]: qHTS RealTime-Glo MT Cell Viability Assay in HepG2 cells - 40 hour (AID 1224870). Note: nearly all actives have a fitted effect of over 50% in size. The procedure, abridged: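 Real-time viability: cells seeded at 600 per well together with NanoLuc and cell-permeant prosubstrate, compounds added after 5 h incubation. Luminescence tracked at 0, 8, 16, 24, 32 and 40 h of exposure.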
Assay [17] has as its target Thyrotropin receptor (Homo sapiens) (UniProt P16473). Nature of the assay: qHTS assay to identify small molecule agonists of the thyroid stimulating hormone receptor (TSHR) signaling pathway (AID 1224843; calls by dose curve; note: nearly all actives have a fitted effect of over 45% in size). Summed up:
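HEK293 cells stably bearing the thyrotropin receptor were plated at 800 cells/well and challenged with compound (30 min, RT). Accumulated cAMP was quantified via cAMP-d2 competing for cryptate-tagged antibody.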

Assay [18] can be described thus: qHTS RealTime-Glo MT Cell Viability Assay in HEK293 cells - 32 hour (AID 1224868). Note: nearly all actives have a fitted effect of over 50% in size. Note: potency is the fitted concentration of half-maximal effect. The procedure, abridged: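 Cells + reagent dispensed (600 cells/well, HEK293) → 5 h at 37 C/5% CO2 → 23 nL compound in DMSO pinned → 40 h at 37 C → luminescence read at 0, 8, 16, 24, 32, 40 h.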
The target in assay [19] is Luciferin 4-monooxygenase (Photinus pyralis) (UniProt P08659). Description: qHTS assay to identify small molecule inhibitors of firefly luciferase (AID 1224835). Note: nearly all actives have a fitted effect of over 25% in size. Note: potency is the fitted concentration of half-maximal effect. The procedure, abridged: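 Inhibition of purified Photinus luciferase is measured by luminescence. Substrate levels (D-luciferin, ATP) sit at their KM values. Each compound is tested in a concentration series.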

The nature of assay [20]: qHTS assay to identify small molecule antagonists of the estrogen related receptor signaling pathway with the pleiotropic PPARgamma coactivator (PGC) from Tox21 10K library (AID 1224841; call rule not given here). Summed up:
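PGC/ERR cell line, 2,000 cells/well, pre-incubated 6 hours at 37 C, then exposed to compounds for 18 hours at 37 C; luciferase read with One-Glo luminescence after 30 min at room temperature.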
% is set by controls: 0 for no effect and ±100 for the full control effect.

Sequence of Thyrotropin receptor (Homo sapiens) (P16473 whole entry, looked up): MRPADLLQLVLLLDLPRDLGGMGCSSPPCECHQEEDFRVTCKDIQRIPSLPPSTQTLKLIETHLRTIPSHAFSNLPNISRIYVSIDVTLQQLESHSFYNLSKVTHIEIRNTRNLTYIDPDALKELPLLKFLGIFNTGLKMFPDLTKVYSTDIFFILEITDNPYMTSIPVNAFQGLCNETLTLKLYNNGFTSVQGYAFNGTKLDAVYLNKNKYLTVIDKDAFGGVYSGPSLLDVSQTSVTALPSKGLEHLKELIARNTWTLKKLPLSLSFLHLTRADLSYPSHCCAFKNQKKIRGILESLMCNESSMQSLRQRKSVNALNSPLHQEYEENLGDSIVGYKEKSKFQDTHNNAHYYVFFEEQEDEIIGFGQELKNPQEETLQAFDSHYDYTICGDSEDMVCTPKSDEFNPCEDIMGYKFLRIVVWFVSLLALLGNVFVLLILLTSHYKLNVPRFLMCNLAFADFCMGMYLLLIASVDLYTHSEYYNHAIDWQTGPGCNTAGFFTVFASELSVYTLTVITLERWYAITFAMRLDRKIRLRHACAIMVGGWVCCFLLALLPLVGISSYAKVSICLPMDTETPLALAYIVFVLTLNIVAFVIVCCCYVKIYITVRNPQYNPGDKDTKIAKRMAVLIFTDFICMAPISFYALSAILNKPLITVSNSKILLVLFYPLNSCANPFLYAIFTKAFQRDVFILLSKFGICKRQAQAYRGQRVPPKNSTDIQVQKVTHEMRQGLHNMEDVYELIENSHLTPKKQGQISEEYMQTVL
Sequence of Nuclear receptor subfamily 1 group I member 3 (Homo sapiens) (Q14994 whole entry, looked up): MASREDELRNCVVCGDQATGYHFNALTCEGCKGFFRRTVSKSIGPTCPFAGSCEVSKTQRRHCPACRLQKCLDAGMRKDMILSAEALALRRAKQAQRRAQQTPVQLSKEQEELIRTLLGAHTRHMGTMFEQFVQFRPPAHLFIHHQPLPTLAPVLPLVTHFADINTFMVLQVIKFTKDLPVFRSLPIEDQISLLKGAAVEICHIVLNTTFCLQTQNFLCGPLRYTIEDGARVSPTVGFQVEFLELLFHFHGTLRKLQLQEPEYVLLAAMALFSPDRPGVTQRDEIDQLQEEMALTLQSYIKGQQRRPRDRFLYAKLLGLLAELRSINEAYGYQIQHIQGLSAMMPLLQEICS
Sequence of Luciferin 4-monooxygenase (Photinus pyralis) (P08659 whole entry, looked up): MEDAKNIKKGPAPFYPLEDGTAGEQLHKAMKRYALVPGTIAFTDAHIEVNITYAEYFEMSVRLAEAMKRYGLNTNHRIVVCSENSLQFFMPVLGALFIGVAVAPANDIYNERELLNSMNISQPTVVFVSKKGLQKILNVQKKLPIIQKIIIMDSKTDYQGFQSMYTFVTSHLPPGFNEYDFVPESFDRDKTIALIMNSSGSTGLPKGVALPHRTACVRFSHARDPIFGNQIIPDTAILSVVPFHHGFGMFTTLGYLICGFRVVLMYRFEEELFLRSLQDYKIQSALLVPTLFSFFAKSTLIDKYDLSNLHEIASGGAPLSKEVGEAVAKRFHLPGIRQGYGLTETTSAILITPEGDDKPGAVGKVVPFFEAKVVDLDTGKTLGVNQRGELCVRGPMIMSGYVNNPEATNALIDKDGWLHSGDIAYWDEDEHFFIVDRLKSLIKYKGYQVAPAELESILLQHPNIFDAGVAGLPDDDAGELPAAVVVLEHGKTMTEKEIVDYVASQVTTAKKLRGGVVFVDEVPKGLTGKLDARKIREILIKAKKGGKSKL

With `COC(=O)c1ccccc1S(=O)(=O)NC(=O)N(C)c1nc(C)nc(OC)n1`, the Potency result in assay [1], in assay [2], in assay [3], in [4], in assay [5] and in [6] was “inactive” in each case. Also, the Potency result in [8], in assay [9], in assay [11], in [12], in [14] and in [15] was “inactive” in each case. Further, in assay [16], the Potency result was “inactive”. Besides, the outcome in [7] and in [10] was inactive. Also, the activity change, positive = activation in assay [13] was 6.39%.

Take `CC(=O)[C@H]1CC[C@H]2[C@@H]3CC[C@H]4C[C@H](O)CC[C@]4(C)[C@H]3C(=O)C[C@]12C`: the Potency entry in assay [1], in assay [2], in assay [3], in assay [4], in assay [5] and in assay [6] was “inactive” each time. Also, the Potency entry in [9], in [11], in assay [14], in assay [15] and in assay [16] was “inactive” each time. Moreover, in assay [7], the call was inactive. Besides, in assay [13], the activity change, positive = activation is -14.9% [at 42.5 µM].

As to `CC(C=O)Cc1ccc2c(c1)OCO2` (configuration not stated), the Potency result in assay [1], in [2], in [3], in assay [4], in assay [5] and in assay [6] was “inactive” throughout. Besides, the Potency entry in assay [17], in assay [8], in assay [9], in [11], in assay [14] and in [18] was “inactive” in each case. Moreover, the Potency result in assay [15] and in assay [16] was “inactive” each time. Further, the outcome in assay [10] was inactive.

In the case of `CCN(CC)C(=O)[C@@H]1C=C2c3cccc4[nH]cc(c34)C[C@H]2N(C)C1`, the Potency in assay [1] was 80 µM (active). The Potency entry in assay [19], in assay [4], in [5], in assay [8], in assay [11] and in assay [14] was “inactive” each time. Besides, the Potency result in assay [15] and in assay [16] was “inactive” throughout. Besides, the call in assay [7] was inactive. Moreover, in assay [13], the activity change, positive = activation is -24.6% [at 240 µM].

As to `ClCCCN1CCN(c2cccc(Cl)c2)CC1`, the Potency entry in [1], in assay [19], in assay [3], in [4], in [6] and in [20] was “inactive” in each case. Also, the Potency result in assay [17], in assay [8], in assay [9], in assay [11], in assay [12] and in assay [14] was “inactive” each time. For the same compound, the Potency result in assay [18], in assay [15] and in assay [16] was “inactive” each time. In addition, the compound was classed as inactive in [7]. Besides, the activity change, positive = activation in assay [13] was -4.21% [at 42.5 µM].

For the compound `CN/C(=N\[N+](=O)[O-])NCC1CCOC1` (configuration not stated), the Potency entry in assay [1], in assay [2], in assay [3], in assay [4], in assay [5] and in assay [6] was “inactive” each time. Further, the Potency entry in assay [17], in assay [8], in assay [9], in assay [11], in assay [14] and in assay [18] was “inactive” throughout. The Potency result in [15] and in assay [16] was “inactive” throughout.

For the compound `CC1=C(C(=O)Nc2ccccc2)S(=O)(=O)CCO1`, the Potency in assay [1] is 61.1 µM (active); in assay [18] it was 48.9 µM (active). Further, the Potency entry in assay [19], in assay [5], in assay [17], in assay [9], in assay [11] and in assay [14] was “inactive” each time. In addition, the Potency result in assay [15] is “inactive”.

For the compound `c1coc(-c2nc3ccccc3[nH]2)c1`, the Potency result in assay [1], in [2], in assay [4], in assay [6], in assay [17] and in assay [8] was “inactive” throughout. In addition, the Potency result in [9], in [14], in assay [15] and in assay [16] was “inactive” throughout. For the same compound, the figures for the Potency in assay [19], in assay [5] and in [11] were 28.3 µM (active), 7.7 µM (active) and 80 µM (active), respectively.

`O=C(NCO)NCO`: the Potency result in [1], in assay [2], in assay [3], in [4], in assay [5] and in assay [6] was “inactive” in each case. The Potency result in [17], in assay [8], in assay [9], in [11], in [14] and in assay [15] was “inactive” each time. Moreover, the Potency entry in assay [16] was “inactive”. Also, the outcome in assay [10] was inactive.

`CNC(=O)Oc1ccccc1C1OCCO1`: the Potency result in [1], in assay [2], in [3], in assay [4], in assay [5] and in assay [6] was “inactive” each time. Besides, the Potency result in assay [20], in [8], in assay [9], in assay [11], in [12] and in assay [14] was “inactive” each time. Further, in assay [16], the Potency result was “inactive”. In assay [7], the compound was classed as inactive. Also, in [13], the activity change, positive = activation was 4.32%.
